Laboratory results as given in PubChem BioAssay (NCATS).
Results filed as inconclusive are left out. Calls of active or inactive are those of the source. Calls follow the shape of the dose curve; as a rule, active = well fitted inhibition curve with a large enough effect; inconclusive = small, poorly fitted or top-dose-only effect; inactive = no such curve, though single readings can be large or run the other way.

The molecules below were run on Zika virus NS2B-NS3 protease (linked construct) (assay: Primary screen NINDS Rhodamine qHTS for Zika virus inhibitors (AID 1347160; also: nearly all actives have a fitted effect of over 55% in size)). Conditions: purified NS2B-NS3 protease, Rhodamine110 substrate fluorescence; series mostly up to 57.1 µM; activity change, negative = inhibition: at the top concentration.
Procedure, shortened: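 In 10 mM Tris-HCl pH 8.0 containing 0.01% Tween 20, linked NS2B-NS3 protease (25 nM final) is exposed to test compounds for 15 min. Cleavage of 1.5 microM Rhodamine110 substrate is tracked by fluorescence over 15 min.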
% is scaled to controls: 0 for no effect and ±100 for the full control effect.

SMILES	outcome	activity change, negative = inhibition
CC(C)C(CO)Nc1nc(Nc2ccc(C(=O)O)c(Cl)c2)c2ncn(C(C)C)c2n1 (stereo not given)	inactive	
CC(=O)c1ccc2c(c1)C(O)C(C(C)(C)O)O2 (stereo not given)	inactive	
CC(=O)OC1C(=O)C2(C)C(O)CC3OCC3(OC(C)=O)C2C(OC(=O)c2ccccc2)C2(O)CC(OC(=O)C(O)C(NC(=O)c3ccccc3)c3ccccc3)C(C)=C1C2(C)C (stereo not given)		-19.5% (inactive)
CCN1CCN(Cc2ccc(Nc3ncc(F)c(-c4cc(F)c5nc(C)n(C(C)C)c5c4)n3)nc2)CC1		83.3% (inactive)
CN(C)CCn1cc(S(=O)(=O)c2cccc(F)c2)c2cccnc21		28.5% (inactive)
CCC(=O)O[C@H]1C(C)(C)[C@H]([C@@H](O)C(=O)OC)[C@]2(C)C(=O)[C@@]1(O)[C@H]1O[C@]13C1CC(=O)O[C@@H](c4ccoc4)[C@]1(C)CCC32 (stereo not given in full)		22.5% [at 15.1 µM] (inactive)
CC(O)(CC(=O)O)CC(=O)OCc1ccc(O[C@@H]2O[C@H](CO)[C@@H](O)[C@H](O)[C@H]2O)cc1 (stereo not given in full)		-17% [at 33.1 µM] (inactive)
CCC(O)(C(=O)OCc1ccccc1NC(=O)CCC(=O)O)C(C)O (stereo not given)	inactive [at 33.1 µM]	
C[C@H](O)[C@H](O)/C=C/c1cccc(O)c1CO	inactive	
CCN(CC)Cc1ccc(C(=O)N(CCc2ccccc2OC)[C@@H]2CCNC2)cc1	inactive [at 33.1 µM]	
COc1ccc2cc(C(C)C(=O)Oc3ccc(C(N)=S)cc3)ccc2c1 (stereo not given)		23.7% (inactive)
CC/C=C\[C@H](O)[C@H](O)C1=C(C)C(=O)[C@]2(O1)C(=O)N[C@@](OC)(C(=O)c1ccccc1)[C@@H]2O		-17.8% [at 33.1 µM] (inactive)
C[C@H](C(=O)NC1CCCC1)N(C(=O)Cn1nnc(-c2ccc3c(c2)OCO3)n1)C1CCCCC1		-4.85% (inactive)
Cc1ccc(C(=O)N(CCCN)C(c2oc3cc(Cl)ccc3c(=O)c2Cc2ccccc2)C(C)C)cc1 (stereo not given)		932% (inactive)
C=C(C(=O)O)C1CCC2(C)CCC(O)C(C)(O)C2C1 (stereo not given)		-2.55% (inactive)
CCOc1ccc(NC(=S)N2CCC(C(O)(c3ccccc3)c3ccccc3)CC2)cc1	inactive	
COc1ccc(CC2C(=O)NC(C)C(=O)N(C)C3Cc4ccc(cc4)Oc4cc(ccc4OC4OC(CO)C(O)C(O)C4O)CC(C(=O)NC(C)C(=O)NC(C)C(=O)N2C)N(C)C3=O)cc1 (stereo not given)		-11.7% [at 15.1 µM] (inactive)
C[S+](CC[C@H](N)C(=O)[O-])C[C@H]1O[C@@H](n2cnc3c(N)ncnc32)[C@H](O)[C@@H]1O (stereo not given in full)		184% (inactive)
Cc1ccc(-c2ccc3ncc4c(c3n2)n(C2CCN(C(=O)[C@H](C)O)CC2)c(=O)n4C)cn1		-3.79% (inactive)
C[C@@H]1O[C@@H](O[C@H]2[C@H](O)[C@@H](O)[C@H](OC3CCC4(C)C5CCC(C)(C(CO)OC6OC(CO)C(O)C(O)C6O)CC5=CCC4C3(C)C)O[C@@H]2CO)[C@H](O)[C@H](O)[C@H]1O (stereo not given in full)		9.42% [at 15.1 µM] (inactive)
CC[C@H](NC(=O)[C@H](CS(=O)(=O)CC1CC1)N[C@@H](c1ccc(F)cc1)C(F)(F)F)C(=O)C(=O)NC1CC1		-4.52% (inactive)
CC(C)(O)CC(CO)NC(=O)CC(O)CC(=O)Cc1ccccc1 (stereo not given)		-14.1% [at 33.1 µM] (inactive)
COc1nc2sc(C(=O)NC3CC3)c(N)c2c(C)c1Cl		-19% (inactive)
C/C=C(\C)C(=O)O[C@H]1[C@@H](O[C@]2(COC(=O)CC(C)C)O[C@H](COC(=O)C(C)CC)[C@@H](OC(C)=O)[C@@H]2O)O[C@H](COC(C)=O)[C@@H](O)[C@@H]1O (stereo not given in full)	inactive [at 15.1 µM]	
CN(CCc1ccc(Nc2ncc(-c3cccnc3)s2)cc1)Cc1ccccc1		55% (inactive)
O=C1CCC(c2ccccc2)(C2CCN(Cc3ccc(I)cc3)CC2)C(=O)N1 (stereo not given)	inactive	
CO[C@H]1C[C@@H]2CC[C@@H](C)[C@@](O)(O2)C(=O)C(=O)N2CCCC[C@H]2C(=O)O[C@H]([C@H](C)C[C@@H]2CC[C@H](n3cnnn3)[C@H](OC)C2)CC(=O)[C@H](C)/C=C(\C)[C@@H](O)[C@@H](OC)C(=O)[C@H](C)C[C@H](C)/C=C/C=C/C=C/1C		-24.6% [at 33.1 µM] (inactive)
CCC(C)C(=O)OC1CC(C)C=C2C=CC(C)C(CCC(O)CC(O)CC(=O)O)C21 (stereo not given)	inactive [at 33.1 µM]	
CC1=C(CCC(C)CC(=O)O)[C@@]2(C)CCCC(C)(C)C2CC1=O (stereo not given in full)		-7.09% [at 33.1 µM] (inactive)
CC1(C)CC[C@]2(C(=O)O)[C@H](O)C[C@]3(C)C(=CCC4[C@@]5(C)CC[C@H](O[C@@H]6O[C@H](CO[C@@H]7OC[C@H](O)[C@H](O)[C@H]7O[C@@H]7OC[C@@H](O)[C@H](O)[C@H]7O)[C@@H](O)[C@H](O)[C@H]6O[C@@H]6O[C@H](CO)[C@@H](O)[C@H](O)[C@H]6O)C(C)(C)C5CC[C@]43C)[C@@H]2C1 (stereo not given in full)	inactive [at 15.1 µM]	
